APEX1 inh: APE1 (human) endonuclease inhibition. P27695. actives 0.35% (n = 350,000). recombinant APE1, TAMRA/BHQ-2 abasic DNA cleavage fluorescence. Potency, µM (highest dose often 65.8 µM), inactives show at the highest dose activity change, negative = inhibition, most hits filed as inhibitors. AID 2517;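 further: plate controls were vehicle for no effect and reference inhibitor for full effect; nearly all actives have a fitted effect of over 55% in size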
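Quantitative HTS: incision of a TAMRA/BHQ-2 double-stranded substrate bearing a tetrahydrofuran abasic site by 0.75 nM APE1 raises fluorescence. Substrate 50 nM final, added after 15 min compound preincubation at room temperature; progress as third-minus-first kinetic read difference.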
KAT2A inh: GCN5L2 (KAT2A) acetyltransferase inhibition; Potency, µM (doses to about 58.9 µM), inactives show at the highest dose activity change, negative = inhibition, usual class: inhibitors; AID 504327; GCN5L2 HAT assay, ThioGlo1 CoA-SH fluorescence; actives 0.21% (n = 390,000)
Target sequence (Q92830 whole entry, looked up): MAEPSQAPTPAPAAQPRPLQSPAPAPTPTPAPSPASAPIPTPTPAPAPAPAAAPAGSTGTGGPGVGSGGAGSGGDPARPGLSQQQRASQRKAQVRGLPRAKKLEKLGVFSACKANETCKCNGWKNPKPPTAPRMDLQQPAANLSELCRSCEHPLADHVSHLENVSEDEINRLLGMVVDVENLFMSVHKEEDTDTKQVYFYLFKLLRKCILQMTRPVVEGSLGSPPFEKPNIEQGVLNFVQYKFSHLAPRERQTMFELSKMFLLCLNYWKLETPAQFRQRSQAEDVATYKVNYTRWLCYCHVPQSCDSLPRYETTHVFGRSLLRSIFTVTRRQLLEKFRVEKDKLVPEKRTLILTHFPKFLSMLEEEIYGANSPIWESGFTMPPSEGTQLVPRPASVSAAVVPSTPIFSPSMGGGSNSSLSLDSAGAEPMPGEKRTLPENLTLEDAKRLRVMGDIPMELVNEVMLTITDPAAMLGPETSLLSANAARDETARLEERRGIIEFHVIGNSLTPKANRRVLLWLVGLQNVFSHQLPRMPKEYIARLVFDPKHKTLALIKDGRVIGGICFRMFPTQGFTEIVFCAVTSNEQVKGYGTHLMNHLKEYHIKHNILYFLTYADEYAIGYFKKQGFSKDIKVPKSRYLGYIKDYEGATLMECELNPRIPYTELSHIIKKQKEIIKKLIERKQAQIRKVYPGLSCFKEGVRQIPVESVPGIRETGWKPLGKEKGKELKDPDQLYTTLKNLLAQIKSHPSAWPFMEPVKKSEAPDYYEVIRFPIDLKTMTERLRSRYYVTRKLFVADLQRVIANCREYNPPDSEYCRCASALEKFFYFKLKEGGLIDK
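Fluorescence readout, Ex340nm/Em540nm: ThioGlo1 (50uM final) reacts with free CoA thiol released as 20nM GCN5L2 acetylates H3(1-25) peptide (75uM) using acetyl-CoA (70uM). Compound and enzyme sat 15 min beforehand; 20 min room-temperature reaction.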
BLM helicase inh: blocks DNA unwinding by human BLM helicase | actives 0.2% (n = 350,000) | recombinant BLM DNA unwinding, fluorescence dequenching | AID 2528 | Potency, µM (doses to about 56.1 µM), without a hit: at the highest dose activity change, negative = inhibition, most hits filed as inhibitors | P54132;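 further: plate controls were vehicle for no effect and no enzyme for full effect; nearly all actives have a fitted effect of over 35% in size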
TDP1 inh: TDP1 (human) enzyme inhibition. actives 0.28% (n = 350,000). AID 485290. Q9NUW8. Potency, µM (top dose mostly 130 µM), inactives show at the top dose activity change, negative = inhibition, most hits filed as inhibitors. recombinant TDP1, AlphaScreen DNA substrate cleavage; further: nearly all actives have a fitted effect of over 40% in size
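Compounds were preincubated with Tdp1 (1 nM final) for 15 min at room temperature before substrate (15 nM final) started a 5 min reaction; beads (10 ug/ml final) were then added for 10 min before AlphaScreen detection.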
RGS4 inhibitor: inhibitors of human regulator of G protein signaling 4; P49798; Transcreener GDP fluorescence polarization, RGS4-accelerated GTP hydrolysis; Potency, µM (series often up to 114 µM), without a hit: at the highest dose activity change, negative = inhibition, usual class: inhibitors; actives 0.039% (n = 390,000); AID 504845; further: nearly all actives have a fitted effect of over 75% in size
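MLSMR compounds (23 nl, pin-transferred) preincubated 10 min at room temperature with a 500nM (2x) first reagent, then RGS4 at 900nM (2x) plus Transcreener GDP mix added; fluorescence polarization (620/688 nm) read before and after 90 min at 30 °C.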
RECQ1 inh-1: inhibitors of human RECQ1 DNA helicase; P46063; RECQ1 DNA unwinding, red fluorescence kinetic read; Potency, µM (highest dose often 57.3 µM), inactives show at the top dose activity, negative = inhibition, usual class: inhibitors; actives 0.54% (n = 240,000);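 further: plate controls were vehicle for no effect and no enzyme for full effect; nearly all actives have a fitted effect of over 30% in size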
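RECQ1T1 50 nM; forked duplex (20 bp + 30-nt ss tails) 200 nM, ATP 2 mM final; pH 8.0, 2 mM MgCl2, 2.5 ug/ml poly(dI-dC); 15 min compound preincubation; discontinuous kinetic read over 2 h at RT.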
RECQ1 inh conf: confirmation of human RECQ1 helicase inhibitors; RECQ1 helicase DNA unwinding, fluorescence; AID 2708; shares compounds with RECQ1 inh-1; Potency, µM (highest dose often 229 µM), for inactives: at the top dose activity change, negative = inhibition, most hits filed as inhibitors; actives 28% (n = 610); further: nearly all actives have a fitted effect of over 45% in size
ADP FP counter: counter-screen for RECQ1 inhibitors: ADP displacement. shares compounds with RECQ1 inh-1. ADP fluorescence polarization displacement counterscreen. Potency, µM (highest dose often 228 µM), for inactives: top-dose activity change, negative = inhibition, usual class: inhibitors. actives 27% (n = 530). AID 2711; further: nearly all actives have a fitted effect of over 45% in size
RECQ1 inh-2: confirmation of human RECQ1 helicase inhibitors | shares compounds with RECQ1 inh-1 | recombinant RECQ1 DNA unwinding, red fluorescence | Potency, µM (doses to about 119 µM), inactives show at the top dose activity, negative = inhibition, most hits filed as inhibitors | actives 15% (n = 1,100); further: nearly all actives have a fitted effect of over 50% in size
Numbers without * were called inactive; i = inactive; ? = inconclusive; · = no result shown; ! = not confirmed by another sample; [ ] = dose if it differs, or a comment. This is a sample that favours compounds with a hit; in the whole collection about 0.87% have one here. The call rests on the fitted dose curve; in most records, active means well fitted curve in the direction sought with a large enough effect; inconclusive means small, poorly fitted or top-dose-only effect, or another doubt; inactive means no such curve, though single readings can be large; an effect the other way counts as inactive or inconclusive. Unless noted, on the % scale 0 is the no-effect control and ±100 the full control effect; potency means the concentration at half of the fitted maximal effect.

SMILES | APEX1 inh | KAT2A inh | BLM helicase inh | TDP1 inh | RGS4 inhibitor | RECQ1 inh-1 | RECQ1 inh-2 | others
OC[C@@H]1[C@@H](c2ccc(F)cc2)C(c2ccccc2)=NN1c1ccccc1 | ? | -14% | -14%[75.6 µM] | -20%[56.1 µM] | -13% | -19%[81.1 µM] | ·
Cc1oc(C)c2c(=O)ccc3c(c12)OC(N)=C(C#N)C3c1ccccc1Cl (stereo not drawn) | 1% | -14% | ? | 6% | 6%[11.4 µM] | ? | -21%
O=C(O)[C@H](O)[C@@H](O)[C@H](O[C@@H]1O[C@H](CO)[C@H](O)[C@H](O)[C@H]1O)[C@H](O)CO | 1%[21 µM] | · | · | · | · | · | ·
CC(=O)c1c(C(C)=O)c(C)n(-c2ccc(C(=O)O)cc2)c1C | 0% | -1% | -4% | 0% | 12% | -7% | ·
Cc1ccc(-c2nc(-c3cc4cc(Cl)ccc4oc3=O)sc2C)cc1 | · | · | · | -8% | -22% | · | ·
Cc1ccccc1-c1coc2cc(O)ccc2c1=O | -7% | -2% | -1% | 3% | -11%[11.4 µM] | 5% | ·
Cc1ccc(C(=O)C(OC(=O)CNC(=O)COc2ccccc2C)c2ccccc2)cc1 (stereo not drawn) | · | · | · | 2% | 0% | · | ·
O=C(NNC(=O)c1cccs1)c1ccc(F)cc1 | -17% | -5% | -4% | 2% | 8% | · | ·
O=S1(=O)N=C(Oc2ccc(C(F)(F)F)cc2)c2ccccc21 | · | · | · | 1% | · | · | ·
O=C(/C=C/c1ccco1)NCC1OCCc2ccccc21 (stereo not drawn) | ? | -27% | ? | · | ? | ? | 6.3µM*
CN(c1ccc(F)cc1)S(=O)(=O)c1ccc(Cl)c(C(=O)Nc2ccc3c(c2)CCC3)c1 | 10% | -11% | -2% | -4% | -23% | 32µM* | -16%
COc1ccc(CNCC(O)(c2ccc(F)cc2)c2ccc(F)cc2)cc1OC | -16% | 14% | -6% | · | -3% | · | ·
Cc1cc(N)c2ccccc2[n+]1CCCCCCCCCC[n+]1c(C)cc(N)c2ccccc21 | ? | -7% | -27% | 12%[56.1 µM] | 24µM* | ? | · | RECQ1 inh conf=?;ADP FP counter=22µM*
Cc1ccc(Cn2c(=S)[nH]c3ccc(N4CCOCC4)cc3c2=O)o1 | ? | ? | -29% | · | ? | 18µM* | · | RECQ1 inh conf=?;ADP FP counter=50µM*
C=CCn1c(SCC(=O)N2c3ccccc3Sc3ccccc32)nnc1-c1ccco1 | -1% | -5% | -7% | · | -25% | -2% | · | RECQ1 inh conf=-10%;ADP FP counter=11%
O=C(O)CCC(=O)Nc1nc2nc(-c3ccccc3)cc(-c3ccccc3)n2n1 | 25% | -24% | -1% | 3% | 20% | i | · | RECQ1 inh conf=35µM*;ADP FP counter=?
COc1cccc(C2c3c(ncn(-c4ccc(C#N)cc4)c3=N)Oc3ccc4ccccc4c32)c1 (stereo not drawn) | · | · | · | 0% | · | · | ·
FC(F)(F)c1ccccc1-c1nc(N2CCNCC2)c2ccccc2n1 | 3% | 1% | -10% | 4% | · | -6% | ·
COc1cc(O)c(C(C)=O)c(OC)c1 | -9% | -8% | 4% | 10%[56.1 µM] | -47% | i | ·
Cc1cc(=O)n2cccc(O)c2n1 | 18% | -6% | -1% | 2% | ? | i | ·
CCOc1cccc(=O)c2c(C)n(-c3ccc(C(=O)O)cc3)c(C)c12 | ? | -11% | 33% | · | -31% | ? | ?
c1ccc(Nc2nc(NCC3CCCO3)c3ccccc3n2)cc1 (stereo not drawn) | -7% | -15% | -2% | 6% | ? | -5% | ·
COc1ccc(NC(=O)N2CCc3nc(-c4ccc(OC)cc4C)c4c(c3C2)CO[C@@H](c2ccccc2)C4)cc1 | 9%[12.4 µM] | · | -2%[12.4 µM] | 7%[12.3 µM] | · | i[11.5 µM] | ·
CCOC(=O)N1CC(C)N(/[N+]([O-])=N/Oc2ccc([N+](=O)[O-])cc2[N+](=O)[O-])CC1C (stereo not drawn) | 2% | · | -5% | 11% | -16% | -15% | ·
N=C(N)c1ccccc1 | 4% | 4% | -1% | 5%[56.1 µM] | 13%[56.9 µM] | 14µM*! | · | RECQ1 inh conf=8%[114 µM];ADP FP counter=20%[91.9 µM]
SMILES | APEX1 inh | KAT2A inh | BLM helicase inh | TDP1 inh | RGS4 inhibitor | RECQ1 inh-1 | RECQ1 inh-2 | others
CCNc1ncc2nc(-c3ccc(F)cc3)c(=O)n(CCc3ccccc3)c2n1 | 0% | -4% | -12% | · | · | 28µM* | 79µM*
CSCC[C@H](N)C(=O)N[C@@H](CCCN=C(N)N)C(=O)N[C@@H](Cc1ccccc1)C(=O)N[C@@H](Cc1ccccc1)C(=O)N[C@H](C(=O)O)C(C)C | -1% | 38% | 0% | 6% | · | -9% | ·
Cc1noc(C)c1COc1ccc(C(=O)Nc2cccnc2)cc1 | -8% | -13% | -19% | 1% | -12% | 0.89µM* | -32% | RECQ1 inh conf=56µM*;ADP FP counter=126µM*
O=C(NCc1cccs1)c1ccc(Cn2c(SCc3ccccc3)nc3cccnc32)cc1 | · | -15% | -2% | 5% | -4% | · | ·
CCNc1ncc2nc(-c3cccs3)c(=O)n(CCc3ccccc3)c2n1 | -9% | -8% | -4% | · | · | 28µM* | 79µM*
Cc1ccccc1-c1cc2nc(C)c(Cl)c(=O)n2[nH]1 | · | · | · | · | 24% | · | ·
COC(=O)Nc1ccc(S(=O)(=O)N2CCCC(C(=O)Nc3cccnc3)C2)cc1 (stereo not drawn) | 0% | -11%[0.501 µM] | 1% | -5% | 8% | -3% | · | RECQ1 inh conf=9%;ADP FP counter=10%
O=[N+]([O-])c1ccc(Sc2cccc[n+]2[O-])c2nonc12 | ? | 16µM* | ? | 9% | -117% | ? | 25µM*
COc1ccc(CCN2C(=O)C3C4CC(C5C(C(=O)NN)=NOC45)C3C2=O)cc1OC (stereo not drawn) | 1% | -3% | -2% | 3% | 59% | -2% | ·

Source: PubChem BioAssay
